Active and inactive are the calls of the source. Entries that show only a call come without a potency. The call rests on the fitted dose curve; in most records, active means well fitted curve in the direction sought with a large enough effect in the repeat runs; inconclusive means weak or mixed curves; inactive means flat fitted curve, though single readings scatter. Starred links: 1 amine or outer side, 2 acyl side, 3 side chain; linkers in the order of their positions; H or OH if unused. Positions of bridges follow the written chain, without caps; N, C: chain ends. Non-standard residues stand in square brackets, D forms with d. Residues, ends and D or L forms follow the SMILES beside them. Chains are numbered I, II in the order given. Actinocin(9to1) = Cc1c2oc3c(C)ccc(C(=O)[*:1])c3nc-2c(C(=O)[*:2])c(N)c1=O; NMeV = CN[C@H](C(=O)O)C(C)C; Sar = CNCC(=O)O
Potency means the concentration at half of the fitted maximal effect.

The assay in a line: qHTS assay to test for compound auto fluorescence at 460 nm (blue) in HEK293 cell free culture (AID 720681). The following applies: cell-free medium, autofluorescence 405/460 nm (blue); series mostly up to 91.3 µM. The source says: U.S. Tox21 Program National Center for Advancing Translational Sciences [NCATS] NIH Chemical Genomics Center [NCGC] U.S. Environmental Protection Agency [EPA] National Institutes of Environmental Health Sciences [NIEHS] National Toxicology Program [NTP] U.S. Food and Drug Administration [FDA] Tox21 Assay Overview: Compound auto fluorescence often interferes with screening of the compound library against various biological targets and signaling pathways. Some of these compounds may have fluorophoric properties. Such properties may interfere with the assay outputs resulting in false positives and/or negatives. To decrease such complications and ensure the compound activities are relevant in terms of biological response, the Tox21 10K compound library was screened for auto fluorescence. From the fluorophores used as reporter signals in our screening assays, the auto fluorescence equivalencies of compounds against three fluorophores have been evaluated: Triamterene, Fluorescein and Rose Bengal sodium for blue, green and red fluorescence, respectively. The fluorescence intensities were measured using Excitation/Emission wavelengths at 405/460nm, 485/535nm and 540/590nm for blue, green and red labels, respectively. This assay includes the blue fluorescence data.
Tox21 Assay Protocol Summary: 5 uL of culture medium (DMEM containing 10% FBS) per well was dispensed into black wall/clear bottom 1536-well plates using a Multidrop Combi Dispenser (ThermoFisher Scientific, Waltham, MA). After 23 nL compound or DMSO vehicle was transferred into assay plate by a pintool work station (Kalypsys, San Diego, CA), fluorescence intensities in the assay plates were measured by an Envision (PerkinElmer, Shelton, CT) plate reader using three labels for measuring blue, green and red fluorescence at […] 460, 535 and 590nm respectively.
For the compound `CC(C)(C)NCC(O)c1cc(O)cc(O)c1` (stereo not given), the Potency entry is “inactive”.

On to `CCn1cc(C(=O)O)c(=O)c2cc(F)c(N3CCNC(C)C3)c(F)c21` (stereo not given), for which the Potency entry was “inactive”.

For `CCCC(=O)c1ccccc1`, the Potency result is “inactive”.

Consider `Cc1cc(OCCOCC[N+](C)(C)Cc2ccccc2)ccc1C(C)(C)CC(C)(C)C`, for which the Potency entry was “inactive”.

With `O=C(Nc1ccccc1SSc1ccccc1NC(=O)c1ccccc1)c1ccccc1`, the Potency entry is “inactive”.

As to `CCc1cc(C(C)(C)C)c(O)c(C(C)(C)C)c1`, the Potency result was “inactive”.

In the case of `O=C1OC2(c3ccc(O)cc3Oc3cc(O)ccc32)c2ccccc21`, the Potency result is “inactive”.

`CCC(=O)/C=C/C1C(C)=CCCC1(C)C` (stereo not given): the Potency result was “inactive”.

Regarding `CC(C)CCOCc1ccccc1`, the Potency result is “inactive”.

As to `CCCCCCCCCCCCCCCCCl`, the fluorescence, % of fluorescent control was -0.061% [at 18.6 µM] (inactive).

With `CC1=CC(=O)c2ccccc2C1=O`, the Potency entry is “inactive”.

Regarding `c1ccc2c(c1)-c1cccc3c1c-2cc1ccccc13`, the Potency entry is “inactive”.

Take `CC(C)(c1ccccc1)c1ccc(Nc2ccc(C(C)(C)c3ccccc3)cc2)cc1`: the Potency entry was “inactive”.

As for `O=C(Oc1ccccc1)c1ccccc1O`, the Potency result was “inactive”.

Consider `O=C(O)CP(=O)(O)O`, for which the Potency entry was “inactive”.

`CN1C(=O)c2ccc([N+](=O)[O-])cc2C1=O`: the Potency entry was “inactive”.

As for `Nc1cc(Cl)c(-c2cc(Cl)c(N)cc2Cl)cc1Cl`, the Potency result is “inactive”.

Turning to `BrC1CCC(Br)C(Br)CCC(Br)C(Br)CCC1Br` (stereo not given), the Potency entry was “inactive”.

`CC(=O)Nc1ccc(C(=O)CCl)cc1`: the Potency result was “inactive”.

In the case of `CC[C@]1(O)C[C@@H]2CN(CCc3c([nH]c4ccccc34)[C@@](C(=O)OC)(c3cc4c(cc3OC)N(C)[C@H]3[C@@](O)(C(=O)OC)[C@H](OC(C)=O)[C@]5(CC)C=CCN6CC[C@]43[C@@H]65)C2)C1`, the Potency result was “inactive”.

Regarding `O=C(OCc1ccccc1)c1ccc(O)cc1`, the Potency result was “inactive”.

For the compound `CC(=O)OCC1=C(C(=O)O)N2C(=O)[C@@H](NC(=O)Cc3cccs3)[C@H]2SC1`, the Potency result was “inactive”.

Take `COC(=O)[C@H]1[C@H]2C[C@@H]3c4[nH]c5cc(OC)ccc5c4CCN3C[C@H]2C[C@@H](OC(=O)c2cc(OC)c(OC)c(OC)c2)[C@@H]1OC`: the Potency result was “inactive”.

`CC1=C(C=O)C(C)(C)CC=C1`: the Potency entry was “inactive”.

As to `CC(C)(C)c1ccc(O)c(C(C)(C)C)c1`, the Potency result is “inactive”.

Regarding `CC(=O)OCCOCCOCCOC(C)=O`, the Potency entry was “inactive”.

As to `COC(=O)/C=C/c1ccccc1`, the Potency entry was “inactive”.

For `CC(C)CCCCCCc1ccc(O)cc1`, the Potency entry was “inactive”.

On to `CCCCOCCOC(=O)c1ccccc1C(=O)OCCOCCCC`, for which the Potency entry was “inactive”.

As to `C=C(C)C(=O)O`, the Potency result was “inactive”.

In the case of `CN(C)c1ccc2nc3ccc(=[N+](C)C)cc-3sc2c1`, the Potency entry was “inactive”.

With `CC(=O)N[C@@H](CS)C(=O)O`, the Potency entry is “inactive”.

Turning to `O=C(O[C@@H]1Cc2c(O)cc(O)cc2O[C@@H]1c1cc(O)c(O)c(O)c1)c1cc(O)c(O)c(O)c1`, the Potency entry is “inactive”.

`NCCCCCC(=O)O`: the fluorescence, % of fluorescent control is 0.0269% [at 18.6 µM] (inactive).

Turning to `Nc1ccc2cc3ccccc3cc2c1`, the Potency was 39.8 µM (active).

As for `Nc1ccc(O)cc1`, the Potency result was “inactive”.

Consider `CCN(CC)C(=O)Nc1ccc(OCC(O)CNC(C)(C)C)c(C(C)=O)c1` (stereo not given), for which the Potency entry is “inactive”.

Turning to `Cc1cc(C2(c3cc(C)c(O)cc3C)OS(=O)(=O)c3ccccc32)c(C)cc1O`, the Potency result was “inactive”.

In the case of `O=C1CC2(CCCC2)CC(=O)N1CCCCN1CCN(c2ncccn2)CC1`, the Potency entry was “inactive”.

For `Cc1c2oc3c(C)ccc(C(=O)N[C@@H]4C(=O)N[C@H](C(C)C)C(=O)N5CCC[C@H]5C(=O)N(C)CC(=O)N(C)[C@@H](C(C)C)C(=O)O[C@@H]4C)c3nc-2c(C(=O)N[C@@H]2C(=O)N[C@H](C(C)C)C(=O)N3CCC[C@H]3C(=O)N(C)CC(=O)N(C)[C@@H](C(C)C)C(=O)O[C@@H]2C)c(N)c1=O` (I: T[dV]P[Sar][NMeV] / II: T[dV]P[Sar][NMeV]; ester I:1-I:C, II:1-II:C; linker I:N-II:N via Actinocin(9to1)), the Potency entry was “inactive”.

The values above are taken from PubChem BioAssay (Tox21).
